AMA1-RON2 inh = AMA1-RON2 (P. falciparum) interaction inhibition | 0.2% of 360,000 active | AlphaScreen AMA1-biotinylated RON2 peptide binding | AID 720542 | Potency, µM (titrated, usually from 58.2 µM), for inactives: at the highest dose activity change, negative = inhibition, usual class: inhibitors;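 note: potency is the fitted concentration of half-maximal effect; 0% = vehicle wells and -100% = peptide control; nearly all actives have a fitted effect of over 45% in size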
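AMA1 (3D7) with his tag at 25 nM final met compounds first, then biotinylated RON2 peptide at 25 nM; detection used donor plus acceptor beads, 10 µg/mL apiece, read by AlphaScreen after 30 min at room temperature.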
Shiga toxin inh = inhibitors of Shiga toxin in Vero cells | Vero cells, Shiga toxin protein synthesis inhibition reporter | inhibition, % at 38.7 µM | 9.2% of 290,000 active; in the data active = inhibition mostly above about 28%, no sharp cut-off; inactive = mostly below about 43%; note: 0% is about no effect
Cycloheximide cs = counter-screen for Shiga toxin inhibitors: cycloheximide protein synthesis inhibition; cell reporter, cycloheximide protein synthesis inhibition counterscreen; max response, %; 12% of 300,000 active; in the data active = max response mostly above about 13%, no sharp cut-off; inactive = mostly below about 14%; note: read at 38.3 µM for the half of the compounds with a filed dose; 0% is about no effect
SARS PLpro yeast = inhibitors of SARS-CoV papain-like protease in yeast; S. cerevisiae expressing SARS-CoV PLpro, growth rescue; Potency, µM (series often up to 32.9 µM), inactives show at the top dose activity, positive = growth rescue, most hits filed as activators; 0.19% of 330,000 active; AID 485353; calls by dose curve; note: potency is the fitted concentration of half-maximal effect; 0% is about no effect; nearly all actives have a fitted effect of over 55% in size
Pf growth 48h = inhibits P. falciparum growth in the first generation, 48 h; P. falciparum luciferase growth in erythrocytes, 48 h; Potency, µM (titrated, usually from 28.7 µM), without a hit: top-dose activity change, negative = inhibition, most hits filed as inhibitors; 5.9% of 310,000 active; note: potency is the fitted concentration of half-maximal effect; % is set by controls: 0 for no effect and ±100 for the full control effect
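Firefly luciferase activity from engineered P. falciparum reports growth; inhibitors lower the luminescent signal. Cultures contained 2% hematocrit erythrocytes at 0.1% final parasitemia.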
Pf growth 96h = P. falciparum growth inhibition at 96 hour, primary screen for plastid delayed-death inhibitors. P. falciparum luciferase reporter growth, 96 h. Potency, µM (top dose mostly 28.7 µM), without a hit: at the highest dose activity change, negative = inhibition, usual class: inhibitors. 6.9% of 320,000 active; note: potency is the fitted concentration of half-maximal effect; % is set by controls: 0 for no effect and ±100 for the full control effect
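P. falciparum expressing integrated firefly luciferase, in erythrocytes at 2% hematocrit, 0.05% parasitemia, incubated with compounds 96 h at 37 C, 5% CO2. Growth inhibition read as loss of luminescence; two-generation exposure targets delayed-death apicoplast inhibitors.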
* hit, by the source's call; ? = inconclusive; nt = not tested or not shown; [ ] = dose if it differs, or a comment. This is a sample that favours compounds with a hit; in the whole collection about 19% have one here. Unless noted, calls come from the whole dose curve; as a rule, active = well fitted curve in the direction sought with a large enough effect; inconclusive = small, poorly fitted or top-dose-only effect, or another doubt; inactive = no such curve, though single readings can be large; an effect the other way counts as inactive or inconclusive.

SMILES | AMA1-RON2 inh | Shiga toxin inh | Cycloheximide cs | SARS PLpro yeast | Pf growth 48h | Pf growth 96h
O=[N+]([O-])c1cc([As](=O)(O)O)ccc1O | -9.6% | nt | nt | 0.8% | 2.62µM* | 1.65µM*
CC(=O)Nc1ccn(C2CC3OCC(NC(=O)C4CCCN4C(=O)OC(C)(C)C)C3O2)c(=O)n1 (centres undefined) | nt | -13.7 | -3.3 | nt | nt | nt
COc1ccccc1NC(=O)COc1ccc(Br)cc1CO | -2.5% | 14.9 | 21.4 | 2.3% | nt | 1.9%
N#CC1=C(N)Oc2n[nH]c(-c3cccnc3)c2C1c1ccc([N+](=O)[O-])o1 (centres undefined) | 11.2% | 53.7 | 20.4* | 0.1% | -7.1% | ?
Cc1cccc(-n2ncc3c(NCc4ccccn4)ncnc32)c1 | 12.2% | 70.1* | 28.6* | -15.0% | 74.2% | -1.5%
O=C1COc2ccc(S(=O)(=O)N3CCN(c4cccc(Cl)c4)CC3)cc2N1 | 10.7% | 19.8 | -3.8 | 10.3% | 13.4% | 13.1µM*
CS(=O)(=O)N1N=C(c2ccccc2)CC1c1ccc2nccnc2c1 (centres undefined) | -10.4% | 63.3* | 18.3 | 4.6% | 32.0% | -3.3%
COc1ccccc1-c1ccc(SCc2cccc(F)c2)nn1 | -19.2% | 66.4* | 30.0* | -2.7% | 14.9% | 33.0%
CC(C)Cn1cc(C(=O)NCCCOC(C)C)c2c3ccccc3n(C)c2c1=O | -0.7% | -5.1 | 0.6 | 3.0% | nt | ?
CCCNC(=O)C1(C)CCN(C(=O)c2cccnc2Oc2ccccc2)C1 (centres undefined) | 24.4% | nt | nt | nt | nt | nt
N#C/C(=N\Nc1ccc(Cl)cc1)C(N)=S | 61.7% | 45.6* | 22.9* | -19.8% | 23.6% | ?
C#CCNC(=O)C[C@@H]1C[C@@]2(C(=O)OC)CC(C)(C)CC=C2N(Cc2ccccc2)C1=O | -2.9% | nt | nt | nt | nt | nt
COc1ccc(/C=C/c2ccncc2)cc1 | -12.2% | 94.3* | 40.0* | -5.5% | 66.2% | 216.4%
CCOC(=O)c1ccc(N/C=C/C(=O)c2ccccc2)cc1 | -4.8% | 53.8* | 42.9* | 0.8% | 23.5% | ?
Cn1c(NCc2c(O)ccc3ccccc23)nc2ccccc21 | -14.1% | 33.3 | 6.9 | -26.7% | nt | 62.4%
CC(C)c1ccc(C(=O)N2CCCCC2c2cc(C(=O)NCc3cccnc3)no2)cc1 (centres undefined) | -0.2% | nt | nt | nt | nt | nt
Nc1cc2c3c(cccc3c1)C(=O)N(CCN1CCCC1)C2=O | -8.1% | 6.4 | -1.6 | 0.5% | 11.7µM* | 5.86µM*
C#CCOCCOCCOCCNc1nc(N2CCN(C(=O)CCCCCCCCCCNC(=O)[C@H](CCCCN)n3cc(CCCC(=O)O)nn3)CC2)nc(N2CCN(C(=O)CCCCCCCCCCNC(=O)[C@H](CCCN=C(N)N)n3cc(C[C@@H](C)CC)nn3)CC2)n1 | -22.4% | nt | nt | -3.7% | 10.4µM* | 13.1µM*
Cc1ccc(OCCN2C(=O)c3ccccc3C2=O)cc1 | 15.7% | 108.2* | 31.1* | -2.5% | nt | 73.4%
COc1ccc(-c2nn(Cc3ccccc3)cc2C(=O)N2CCN(c3ccccn3)CC2)cc1OC | 11.1% | nt | nt | -1.3% | ? | ?
CC(=O)c1c(C)[nH]c(C(=O)OCc2nnc(-c3ccc([N+](=O)[O-])cc3)o2)c1C | 20.5% | nt | nt | 0.4% | nt | nt
CC(C)(C)c1ccc(C(=O)c2c[nH]c(C(=O)NCCCN3CCOCC3)c2)cc1 | -6.4% | -10.3 | -2.7 | 1.5% | 13.1µM* | 10.4µM*
Cc1ccc(NC(=O)CO/N=C/c2ccccc2C)c(C)c1 | 9.1% | 8.7 | 1.9 | -6.1% | ? | 2.33µM*
CC(O)c1cccc(NC(=O)CCC(=O)O)c1 (centres undefined) | -3.7% | -14.8 | -3.3 | -7.3% | 4.4% | 25.0%
COc1ccc(CC(=O)NNC(=O)c2ccccn2)cc1 | 78.4% | 64.4 | 11.7* | 1.9% | ? | ?
SMILES | AMA1-RON2 inh | Shiga toxin inh | Cycloheximide cs | SARS PLpro yeast | Pf growth 48h | Pf growth 96h
O=c1[nH]c2ccccc2c(O)c1O | 10.6% | -8.7 | 0.5 | 0.3% | 13.1µM* | 10.4µM*
CCCCOc1ccc(-c2nnn(C(C)C(=O)OCC)n2)cc1 (centres undefined) | 4.0% | 32.6 | 8.4 | -15.0% | 50.7% | nt
COc1ccc(NC(=O)CN(C)C(=O)/C=C/c2ccc(S(=O)(=O)N3CCCCCC3)cc2)cc1 | -8.1% | nt | nt | nt | 11.7µM* | -7.8%
COc1cccc(C(=O)Nc2cccc(OC(C)=O)c2)c1 | 1.7% | 52.1* | 45.3* | -3.7% | 149.9% | 149.4%
O=C(Nc1nnc(Cc2c[nH]c3ccccc23)s1)c1ccc(Cl)cc1Cl | -11.0%[2.32 µM] | 34.7* | 17.1* | -0.4% | 9.9% | -16.4%
COc1cc(C(=O)Nc2ccc3nc4n(c(=O)c3c2)CCCCC4)cc(OC)c1OC | -10.7% | 28.4 | 13.9 | ? | -8.1% | 2.62µM*
Nc1nnc(SCc2ccc([N+](=O)[O-])cc2)s1 | 12.6% | 22.5 | 8.0* | 1.7% | 12.4% | 11.7%
CCCN(CCC)S(=O)(=O)c1cc2c3c(c1)CCN3C(=O)CC2 | 7.0% | -9.3 | -2.3 | -1.6% | -9.8% | -4.1%
O=C(Nc1cccc(C(F)(F)F)c1)N1CCC(c2nc(-c3ccc(F)cc3)no2)CC1 | 1.7% | 0.0 | -2.5 | -9.0% | ? | 291.3%
Cc1cc(C)cc(OCC(=O)NNC(=O)c2cc(C)[nH]n2)c1 | 22.9% | 35.0 | -1.3 | -10.0% | 5.7% | ?
CC(C)(C)C(=O)Nc1sc2c(c1C#N)CCN(Cc1ccccc1)C2 | 3.9% | 18.4 | 1.5 | -3.0% | -12.4% | 17.0%
Cc1ccn2cc(CCNC(=O)CC(C)(C)C)nc2c1 | -1.2% | 9.1 | 12.1 | -8.3% | 12.2% | 48.2%
CCC(C)NC(=O)c1ccc(CSCc2cccc(F)c2)o1 (centres undefined) | 2.4% | 32.9 | 25.0* | -1.8% | nt | ?
CCOC(=O)C1CCN(S(=O)(=O)CCNC(=O)c2ccc(F)cc2)CC1 | -5.1% | nt | nt | 11.7% | ? | 8.2%
Cc1ccc(C(=O)Nc2ccc(S(=O)(=O)NC3=NCCCCC3)cc2)c(C)c1 | -4.9% | nt | nt | -2.0% | 39.3% | ?
COc1ccc(CNc2nc3ccccc3n2C(C)C)cc1 | -7.2% | 2.1 | 1.0 | 2.9% | -23.2% | ?
COc1cc(/C=C2\C(=N)N3N=C(S(C)(=O)=O)SC3=NC2=O)ccc1OCCOc1ccccc1C | 2.6% | -6.2 | 17.6 | -0.9% | 10.4µM* | ?
CC(C)Oc1cccc(C(=O)Nc2ccc(Br)cc2F)c1 | 21.9% | 106.6* | 65.2* | 2.9% | 343.0% | 1.5%
CC(=O)NS(=O)(=O)c1ccc(NC(=S)NC(=O)CC(C)C)cc1 | 19.2% | -8.2 | -2.6 | 0.4% | 3.5% | ?
O=C(O)C1=C(CSc2nnnn2CS(=O)(=O)O)CS[C@@H]2[C@H](NC(=O)[C@H](O)c3ccccc3)C(=O)N12 | nt | nt | nt | nt | -8.8% | 4.2%
Cc1cnc(C(=O)Nc2ccc3c(c2)CCC3)cn1 | 5.9% | 81.9* | 39.0* | -1.2% | 198.3% | 20.7%
COc1cccc(OCC(=O)N2CCCc3ccccc32)c1 | 1.7% | 26.4 | 36.8* | -1.7% | 17.8% | 7.3%
Oc1ccc(Cl)cc1-c1cc(-c2ccco2)[nH]n1 | 15.1% | 56.7* | 30.3* | -36.3% | ? | ?
CCCc1nc2ccccc2c(C(=O)OC(C)C(=O)NCc2ccc3c(c2)OCO3)c1CC (centres undefined) | -24.6% | -4.9 | -3.2 | 4.8% | ? | ?

Assay outcomes: PubChem, National Center for Advancing Translational Sciences (NCATS)
